Measured potencies and affinities stand elsewhere. Unmarked numbers belong to inactive results. The rule behind the calls is not given here.
Assay: CPE inhibition in VEEV TC 83 infected cells, confirmatory screen (AID 602455)
Settings: series mostly up to 50 µM; inhibition: at the top concentration
With `O=C(Nc1nc2c(s1)CCCC2)c1cccs1` the “inhibition” value was -13.8%.
With `O=C(Cc1cccs1)Nc1nc2ccccc2s1` the “inhibition” value was -7.05%.
With `O=C(Cc1cccs1)Nc1nccs1` the “inhibition” value was -0.05%.
